Common to all, as to design: scale not given: direction of the effect not stated beside the values
Assay [1] has as its target Protein translocase subunit SecA (Escherichia coli (strain K12)) (UniProt P10408). Briefly: Assay to Identify E. coli SecA ATPase Inhibitors. As to conditions: 30 µM. The format is functional.
In assay [2] the target is T1, Ubiquitin-activating enzyme e1, putative (Leishmania donovani (strain BPK282A1)) (UniProt E9BSI1).
T1 sequence (whole entry): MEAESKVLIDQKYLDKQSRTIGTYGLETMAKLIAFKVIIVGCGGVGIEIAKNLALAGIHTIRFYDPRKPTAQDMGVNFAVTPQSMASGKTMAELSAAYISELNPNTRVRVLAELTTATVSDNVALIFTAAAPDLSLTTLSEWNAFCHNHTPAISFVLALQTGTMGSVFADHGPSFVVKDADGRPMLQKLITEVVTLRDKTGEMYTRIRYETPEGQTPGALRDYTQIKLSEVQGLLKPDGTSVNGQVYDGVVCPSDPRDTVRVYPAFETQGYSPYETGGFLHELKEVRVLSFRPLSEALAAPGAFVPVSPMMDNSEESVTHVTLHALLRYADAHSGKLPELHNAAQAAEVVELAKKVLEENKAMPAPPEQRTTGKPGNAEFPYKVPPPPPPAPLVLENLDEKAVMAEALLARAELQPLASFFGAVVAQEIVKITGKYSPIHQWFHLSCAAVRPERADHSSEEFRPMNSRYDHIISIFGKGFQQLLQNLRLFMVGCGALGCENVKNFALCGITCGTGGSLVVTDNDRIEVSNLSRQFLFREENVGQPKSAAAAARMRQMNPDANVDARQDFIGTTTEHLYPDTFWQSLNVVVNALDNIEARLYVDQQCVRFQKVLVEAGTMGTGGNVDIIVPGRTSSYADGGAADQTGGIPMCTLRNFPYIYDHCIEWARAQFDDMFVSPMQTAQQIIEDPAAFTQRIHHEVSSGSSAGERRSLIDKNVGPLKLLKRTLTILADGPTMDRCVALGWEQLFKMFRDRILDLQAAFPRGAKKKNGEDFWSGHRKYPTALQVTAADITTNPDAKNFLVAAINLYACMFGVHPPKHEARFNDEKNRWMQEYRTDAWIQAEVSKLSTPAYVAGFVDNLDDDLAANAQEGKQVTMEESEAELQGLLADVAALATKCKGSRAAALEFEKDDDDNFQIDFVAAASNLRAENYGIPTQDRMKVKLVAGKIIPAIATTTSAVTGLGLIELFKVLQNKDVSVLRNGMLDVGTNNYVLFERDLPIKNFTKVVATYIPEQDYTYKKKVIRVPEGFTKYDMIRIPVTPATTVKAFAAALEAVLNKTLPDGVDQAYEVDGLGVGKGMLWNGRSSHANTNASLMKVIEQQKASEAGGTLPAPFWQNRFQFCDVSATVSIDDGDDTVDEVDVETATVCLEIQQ
The assay can be described thus: Leishmania donovani Ubiquitin Activating Enzyme (LdE1). The format is functional. The conditions noted are these: 30 µM.

Assay [3] has as its target AMP-activated protein kinase, AMPK (Homo sapiens) (UniProt P54646+O43741+P54619+Q9UGJ0+Q9Y478+Q13131+Q9UGI9). The assay can be described thus: AMP-dependent Kinase enzyme assay. An in vitro enzyme assay that detects ADP turnover that is directly proportional to AMPK activity. This uses naive AMPK that is activated during the assay with MK-8722. The format is functional. As to conditions: 30 µM.

The target in assay [4] is Sialic acid-binding Ig-like lectin 9 (Homo sapiens) (UniProt Q9Y336). Briefly: Hs-Siglec9 ALPHAscreen SOP 20170721. The conditions noted are these: 10 µM. Background: In Alpha technology, singlet oxygen from a donor bead excites a nearby acceptor bead.
Sialic acid-binding Ig-like lectin 9 (Homo sapiens), sequence (Q9Y336 whole entry): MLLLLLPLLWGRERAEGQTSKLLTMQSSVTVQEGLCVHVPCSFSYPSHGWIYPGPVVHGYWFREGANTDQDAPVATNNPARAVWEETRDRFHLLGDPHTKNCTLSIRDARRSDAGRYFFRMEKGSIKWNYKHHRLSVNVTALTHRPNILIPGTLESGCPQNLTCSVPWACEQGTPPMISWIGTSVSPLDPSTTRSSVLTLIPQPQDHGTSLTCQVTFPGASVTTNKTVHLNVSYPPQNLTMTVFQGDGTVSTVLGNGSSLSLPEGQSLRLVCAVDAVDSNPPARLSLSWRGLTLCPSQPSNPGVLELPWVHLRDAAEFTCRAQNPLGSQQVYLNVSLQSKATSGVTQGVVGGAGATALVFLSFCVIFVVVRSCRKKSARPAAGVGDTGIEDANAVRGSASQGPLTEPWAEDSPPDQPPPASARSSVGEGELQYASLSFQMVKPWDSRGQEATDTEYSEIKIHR
Assay [5] relates to Trypanosoma cruzi. Briefly: Trypanosoma cruzi phosphomannomutase and mannose-1-phosphate guanylyltransferase assay. The format is functional. The conditions noted are these: 10 µM.
Assay [6] concerns the target T2, Arginase-2, mitochondrial (Homo sapiens) (UniProt P78540).
T2 sequence (whole entry): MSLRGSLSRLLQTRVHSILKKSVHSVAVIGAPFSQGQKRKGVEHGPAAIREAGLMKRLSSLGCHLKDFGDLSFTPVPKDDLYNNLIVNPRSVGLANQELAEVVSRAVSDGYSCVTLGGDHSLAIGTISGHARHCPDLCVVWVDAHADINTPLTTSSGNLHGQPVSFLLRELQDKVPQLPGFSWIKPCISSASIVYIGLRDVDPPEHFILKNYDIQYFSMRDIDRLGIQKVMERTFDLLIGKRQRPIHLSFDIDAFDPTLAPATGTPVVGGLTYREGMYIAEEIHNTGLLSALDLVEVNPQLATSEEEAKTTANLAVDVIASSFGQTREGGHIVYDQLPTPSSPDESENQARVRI
Briefly: in vitro enzyme assay to detect the production of urea directly proportional to the activity of Arginase II. Note: in the data most compounds retested in dose-response had high values. Format: functional. The conditions noted are these: 33.3 µM.

The target of assay [7] is T3, Proteasome subunit beta (Trypanosoma cruzi) (UniProt O96673).
T3 sequence (whole entry): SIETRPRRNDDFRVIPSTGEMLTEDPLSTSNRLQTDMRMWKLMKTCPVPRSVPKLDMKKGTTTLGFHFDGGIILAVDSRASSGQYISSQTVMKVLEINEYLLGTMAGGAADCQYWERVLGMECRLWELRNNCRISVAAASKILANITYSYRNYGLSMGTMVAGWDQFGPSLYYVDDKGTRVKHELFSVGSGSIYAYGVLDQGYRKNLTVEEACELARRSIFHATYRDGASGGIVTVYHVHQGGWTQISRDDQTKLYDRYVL
Briefly: Trypanosoma cruzi proteasome chymotrypsin-like activity (TcProtChymo) assay. Note: in the data most compounds retested in dose-response had high values. Format: functional. The conditions noted are these: 9.37 µM.

For assay [8], the species on record is Homo sapiens. The assay can be described thus: To identify inhibition of the IFN signalling (Jak-Stat) pathway via expression of an eGFP reporter gene under the control of an IFN-stimulated response element (ISRE) containing MxA promoter. The format is functional. As to conditions: 30 µM. A general note: A reporter such as luciferase makes a cellular process visible.

The target in assay [9] is T4, Tyrosyl-tRNA synthetase, putative (Trypanosoma cruzi (strain CL Brener)) (UniProt Q4DSP6).
T4 sequence (whole entry): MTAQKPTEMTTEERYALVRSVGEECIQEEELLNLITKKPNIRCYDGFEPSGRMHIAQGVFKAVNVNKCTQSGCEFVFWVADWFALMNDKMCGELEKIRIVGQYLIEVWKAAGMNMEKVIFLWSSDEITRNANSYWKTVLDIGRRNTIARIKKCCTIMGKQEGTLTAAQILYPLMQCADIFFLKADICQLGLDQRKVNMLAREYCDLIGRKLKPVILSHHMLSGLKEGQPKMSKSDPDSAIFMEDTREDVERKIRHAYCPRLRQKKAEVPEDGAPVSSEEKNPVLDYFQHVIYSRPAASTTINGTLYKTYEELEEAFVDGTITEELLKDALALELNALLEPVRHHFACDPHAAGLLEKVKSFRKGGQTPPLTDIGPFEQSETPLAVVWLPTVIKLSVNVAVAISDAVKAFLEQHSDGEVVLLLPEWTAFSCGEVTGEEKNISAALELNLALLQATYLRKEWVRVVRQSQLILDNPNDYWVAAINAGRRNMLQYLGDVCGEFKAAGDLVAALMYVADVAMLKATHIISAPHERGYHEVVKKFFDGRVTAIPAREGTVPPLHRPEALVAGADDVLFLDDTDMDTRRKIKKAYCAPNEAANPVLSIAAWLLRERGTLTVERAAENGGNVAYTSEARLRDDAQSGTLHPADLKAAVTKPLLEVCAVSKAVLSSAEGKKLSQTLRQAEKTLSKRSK
The assay can be described thus: Trypanosoma cruzi tyrosyl tRNA synthetase (TcYRS) _High Tyrosine SOP. Note: in the data most compounds retested in dose-response had high values. Format: functional. The conditions noted are these: 30 µM.

The target in assay [10] is T4, Tyrosyl-tRNA synthetase, putative (Trypanosoma cruzi (strain CL Brener)). The assay can be described thus: Trypanosoma cruzi tyrosyl tRNA synthetase (TcYRS) SOP. Format: functional. As to conditions: 30 µM.
In assay [11] the target is Chromo domain-containing protein 1 (Saccharomyces cerevisiae (strain ATCC 204508 / S288c) (Baker's yeast)) (UniProt P32657). Briefly: ScCHD-1 Enzyme Inhibition Assay. Note: in the data most compounds retested in dose-response had high values. Format: functional. The conditions noted are these: 30 µM.
Chromo domain-containing protein 1 (Saccharomyces cerevisiae (strain ATCC 204508 / S288c) (Baker's yeast)), sequence (P32657 whole entry, the tested form may be a part): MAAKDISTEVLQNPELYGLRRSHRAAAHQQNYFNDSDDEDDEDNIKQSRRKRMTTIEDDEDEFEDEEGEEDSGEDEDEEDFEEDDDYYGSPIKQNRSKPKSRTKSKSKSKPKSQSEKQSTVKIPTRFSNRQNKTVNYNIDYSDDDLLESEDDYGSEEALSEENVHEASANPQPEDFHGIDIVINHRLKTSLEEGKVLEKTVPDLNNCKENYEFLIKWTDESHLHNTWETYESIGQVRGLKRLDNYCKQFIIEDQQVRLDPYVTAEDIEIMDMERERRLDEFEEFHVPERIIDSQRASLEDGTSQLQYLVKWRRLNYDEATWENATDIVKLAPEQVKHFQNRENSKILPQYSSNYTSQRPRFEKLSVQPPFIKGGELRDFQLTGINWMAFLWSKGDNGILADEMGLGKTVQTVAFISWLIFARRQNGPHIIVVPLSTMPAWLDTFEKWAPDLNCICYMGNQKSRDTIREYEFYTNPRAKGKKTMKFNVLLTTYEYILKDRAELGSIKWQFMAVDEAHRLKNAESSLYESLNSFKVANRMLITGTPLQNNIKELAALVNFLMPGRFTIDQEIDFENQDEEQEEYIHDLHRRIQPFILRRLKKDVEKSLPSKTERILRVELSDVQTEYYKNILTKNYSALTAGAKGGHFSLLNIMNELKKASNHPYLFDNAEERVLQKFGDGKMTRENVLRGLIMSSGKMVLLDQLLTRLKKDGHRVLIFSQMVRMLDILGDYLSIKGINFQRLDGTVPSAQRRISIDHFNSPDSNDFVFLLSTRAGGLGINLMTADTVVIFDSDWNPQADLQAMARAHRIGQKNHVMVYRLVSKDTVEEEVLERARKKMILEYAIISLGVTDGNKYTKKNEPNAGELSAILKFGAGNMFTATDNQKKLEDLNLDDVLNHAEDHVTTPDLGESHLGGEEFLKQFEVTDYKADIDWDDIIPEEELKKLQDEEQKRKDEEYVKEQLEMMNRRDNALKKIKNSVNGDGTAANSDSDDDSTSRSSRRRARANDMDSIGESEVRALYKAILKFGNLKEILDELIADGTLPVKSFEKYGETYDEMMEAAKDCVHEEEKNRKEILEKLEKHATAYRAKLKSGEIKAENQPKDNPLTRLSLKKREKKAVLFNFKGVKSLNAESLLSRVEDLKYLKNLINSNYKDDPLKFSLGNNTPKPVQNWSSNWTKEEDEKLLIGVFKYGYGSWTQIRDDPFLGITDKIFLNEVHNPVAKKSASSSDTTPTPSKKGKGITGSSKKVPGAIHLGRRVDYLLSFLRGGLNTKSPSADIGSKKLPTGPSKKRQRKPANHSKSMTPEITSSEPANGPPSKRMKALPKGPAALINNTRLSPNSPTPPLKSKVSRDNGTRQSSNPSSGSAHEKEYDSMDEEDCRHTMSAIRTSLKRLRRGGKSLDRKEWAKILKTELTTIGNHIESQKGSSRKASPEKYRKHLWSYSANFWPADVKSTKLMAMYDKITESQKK

For some of these results: Results with a measured potency or affinity are listed apart.

Protein translocase subunit SecA (Escherichia coli (strain K12)), sequence (P10408 whole entry): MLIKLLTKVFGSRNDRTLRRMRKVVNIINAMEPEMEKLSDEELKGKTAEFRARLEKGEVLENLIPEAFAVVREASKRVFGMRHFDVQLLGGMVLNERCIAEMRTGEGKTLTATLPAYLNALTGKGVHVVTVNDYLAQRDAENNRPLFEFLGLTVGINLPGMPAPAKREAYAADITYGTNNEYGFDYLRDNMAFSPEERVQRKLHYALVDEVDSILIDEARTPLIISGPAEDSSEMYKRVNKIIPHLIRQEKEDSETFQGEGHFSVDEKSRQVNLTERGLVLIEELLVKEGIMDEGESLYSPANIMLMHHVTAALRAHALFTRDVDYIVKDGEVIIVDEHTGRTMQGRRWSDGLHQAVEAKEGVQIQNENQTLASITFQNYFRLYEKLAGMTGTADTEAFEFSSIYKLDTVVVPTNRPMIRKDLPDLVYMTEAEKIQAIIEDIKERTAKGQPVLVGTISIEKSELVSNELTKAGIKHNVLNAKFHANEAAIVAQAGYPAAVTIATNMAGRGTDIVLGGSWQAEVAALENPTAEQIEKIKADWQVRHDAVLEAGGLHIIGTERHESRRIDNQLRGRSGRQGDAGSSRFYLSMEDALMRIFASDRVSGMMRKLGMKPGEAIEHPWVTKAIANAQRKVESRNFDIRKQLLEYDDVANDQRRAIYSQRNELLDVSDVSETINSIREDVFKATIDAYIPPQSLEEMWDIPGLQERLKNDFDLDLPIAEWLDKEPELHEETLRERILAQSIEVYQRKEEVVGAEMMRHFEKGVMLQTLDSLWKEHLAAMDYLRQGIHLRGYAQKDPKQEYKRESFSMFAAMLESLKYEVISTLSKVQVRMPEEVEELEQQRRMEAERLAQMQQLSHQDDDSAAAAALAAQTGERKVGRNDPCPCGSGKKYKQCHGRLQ

Take `CN(C)CCOCC1CN(C(=O)[C@H]2CCCO2)Cc2ccnn2C1` (stereo partly drawn): the Percent Effect is -0.666% in [1]; 0% in [2]; -0.823% in assay [3]; 5.06% in assay [4]; -1.35% in [5]; -46.1% in assay [6]. In addition, the Percent Effect in assay [7] was 2.91%; in assay [8], -2.46%; in [9] it was 1.04%; in assay [10], -55%; in assay [11], 3.03%.

Consider `Cc1nn(CC(=O)N2CCCC2Cn2cccn2)c(C)c1Cl` (stereo not drawn), for which the Percent Effect in [1] was -7.11%; in assay [2], 21.6%; in assay [3] it was 0.532%; in assay [4], 8.29%; in assay [5], 5.86%; in [6] it was 36.2%. In addition, the Percent Effect in assay [7] was 22.9%; in assay [8], 21.4%; in assay [9], 9.9%; in assay [10], 20.7%; in assay [11] it was -6.56%.

`CCc1nc2n(n1)CC(NCc1nc(C)ccc1O)CC2` (stereo not drawn): the Percent Effect in assay [1] is -5.74%; in assay [2], 7.89%; in assay [3], 1.61%; in [4], 1.6%; in assay [5] it was 5.16%; in [6], -2.37%. Also, the Percent Effect in [7] was 5.85%; in assay [8] it was -1.01%; in assay [9], 0%; in assay [10], 10.4%; in assay [11], -1.98%.

For `Cc1ccc(F)c(C(=O)N2CCN(S(C)(=O)=O)[C@@H](C)C2)c1`, the Percent Effect in [1] is -1.54%; in [2] it was 2.74%; in assay [3], 5.45%; in assay [4] it was 3.05%; in [5], 6.86%; in assay [6], -1.82%. For the same molecule, the Percent Effect is 8.7% in assay [7]; 8.46% in assay [8]; -2.15% in assay [9]; 5% in [10]; -2.13% in [11].

As for `CC(C)c1nnc2n1CCN(C(=O)CN1Cc3ccccc3C1=O)C2`, the Percent Effect in [1] was -6.1%; in assay [2], 2.63%; in [3], -4.36%; in assay [4] it was 2.22%; in assay [5], 6.2%; in assay [6] it was -0.383%. Besides, the Percent Effect is 4.34% in [7]; 6.89% in [8]; 9.31% in assay [9]; 17.1% in assay [10]; -12.6% in [11].

Turning to `c1cnnc(N2CCCC(NCc3nc(C4CC4)no3)C2)c1` (stereo not drawn), the Percent Effect in [1] is -4.19%; in assay [2] it was -2.6%; in [3], -5.27%; in [4], 7.57%; in [5], 7.18%; in assay [6], 23.4%. The Percent Effect in [7] was 11.3%; in assay [8] it was -1.78%; in assay [9] it was 16.1%; in assay [10], 28.4%; in [11], -2.42%.

Consider `CC(C)(C)OC(=O)N1CCCC[C@H]1C(=O)NCc1nccs1`, for which the Percent Effect in assay [1] is -0.685%; in assay [2], 0%; in assay [3], -2.33%; in [4] it was 5.11%; in [5] it was 5.18%; in assay [6], 16.6%. The Percent Effect is 0.944% in [7]; -20.1% in assay [8]; 4.3% in [9]; 8.64% in assay [10]; -4.5% in assay [11].

Turning to `CCc1cnc(CN(C(C)=O)C2CCN(CCc3cccs3)C2)o1` (stereo not drawn), the Percent Effect in [1] was -3.22%; in assay [2], 13.2%; in [3], 0.738%; in [4] it was -12.5%; in [5], -4.95%; in assay [6], 2.16%. Also, the Percent Effect in [7] was 21.6%; in assay [8] it was 4.61%; in [9] it was 7.39%; in assay [10] it was 6.17%; in assay [11], -8.12%.

The record behind these values is ChEMBL document CHEMBL3988442, “University of Dundee, Small-Polar-MMV Screening Library” (2021).
